Results from PubChem BioAssay (NCATS).
Inconclusive results are not listed. Calls of active or inactive are those of the source. Calls come from the whole dose curve; as a rule, active = well fitted cell-killing curve with a large enough effect; inconclusive = small, poorly fitted or top-dose-only effect, or effect the other way; inactive = flat fitted curve, though single readings scatter. Where a SMILES comes first, the peptide text is derived from it. [ ]: non-standard residue; d: D form. 2Abz = Nc1ccccc1C(=O)O

Legend:
Assay in all cases: Primary qHTS to identify gynecologic anti-cancer compounds using libraries of approved drugs and bioactive compounds (AID 1345084); note: nearly all actives have a fitted effect of over 55% in size
Hek293T = conditions: Gynecologic cancer cell panel viability, ATPlite luminescence, 48 h, control line for the selectivity index; series mostly up to 57.5 µM
In short: (§1)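 In this quantitative HTS, cell killing is estimated from loss of ATP-dependent luciferase light. Cells see five compound concentrations over a 48 h exposure.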

JEG-3 = conditions: Gynecologic cancer cell panel viability, ATPlite luminescence, 48 h; series mostly up to 57.5 µM
In short: as §1

OV90 = conditions: Gynecologic cancer cell panel viability, ATPlite luminescence, 48 h; series mostly up to 57.5 µM
In short: as §1

PA-1 = conditions: Gynecologic cancer cell panel viability, ATPlite luminescence, 48 h; series mostly up to 57.5 µM
In short: as §1

SKOV3 = conditions: Gynecologic cancer cell panel viability, ATPlite luminescence, 48 h; series mostly up to 57.5 µM
In short: as §1

Tov-21-G = conditions: Gynecologic cancer cell panel viability, ATPlite luminescence, 48 h; series mostly up to 57.5 µM
In short: as §1

Tov112D = conditions: Gynecologic cancer cell panel viability, ATPlite luminescence, 48 h; series mostly up to 57.5 µM
In short: as §1
% is set by controls: 0 for no effect and ±100 for the full control effect; potency is the fitted concentration of half-maximal effect.

C=C1CC[C@H]2[C@@](C)(CCC(O)[C@@]2(C)CO)[C@@H]1C/C=C(/C(=O)O)C(O)CO (stereo partly specified)
inactive: Potency (Hek293T) | Potency (JEG-3) | Potency (OV90) | Potency (PA-1) | Potency (SKOV3) | Potency (Tov-21-G) | Potency (Tov112D)

N#Cc1ccc2[nH]c(O)c(-c3ccc(CN4CCOCC4)cn3)c2c1
inactive: Potency (Hek293T) | Potency (JEG-3) | Potency (OV90) | Potency (PA-1) | Potency (SKOV3) | Potency (Tov-21-G) | Potency (Tov112D)

O=C1Nc2ccc(O)cc2O[C@H]1O[C@@H]1O[C@H](CO)[C@@H](O)[C@H](O)[C@H]1O
inactive: Potency (Hek293T) | Potency (JEG-3) | Potency (OV90) | Potency (PA-1) | Potency (SKOV3) | Potency (Tov-21-G) | Potency (Tov112D)

COc1c(C)c(C(=O)c2ccc(N)c(C(=O)O)c2)n2ccccc12
inactive: Potency (Hek293T) | Potency (JEG-3) | Potency (OV90) | Potency (PA-1) | Potency (SKOV3) | Potency (Tov-21-G) | Potency (Tov112D)

C[C@H]1[C@H](C)CC[C@]2(C(=O)O[C@@H]3O[C@H](CO)[C@@H](O)[C@H](O)[C@H]3O)CC[C@]3(C(=O)O)C(=CCC4[C@@]5(C)CC[C@H](O[C@@H]6O[C@H](CO)[C@@H](O)[C@H](O)[C@H]6O)C(C)(C)C5CC[C@]43C)[C@H]12 (stereo partly specified)
inactive: activity change, negative = cytotoxicity (Hek293T) 3.39% [at 11.6 µM] | activity change, negative = cytotoxicity (JEG-3) 1.79% [at 11.6 µM] | activity change, negative = cytotoxicity (OV90) -4.18% [at 11.6 µM] | activity change, negative = cytotoxicity (PA-1) 5.91% [at 11.6 µM] | activity change, negative = cytotoxicity (SKOV3) 23.4% [at 11.6 µM] | activity change, negative = cytotoxicity (Tov-21-G) -3.54% [at 11.6 µM] | activity change, negative = cytotoxicity (Tov112D) 2.01% [at 11.6 µM]

C=CC(C)(O)CC/C=C(\C)C(=O)OCC1OC(OC2CCC3(C)C(CCC4(C)C3CC=C3C5CC(C)(C)C(O)CC5(C(=O)O)CCC34C)C2(C)C)C(O)C(OC2OC(CO)C(O)C(OC3OC(CO)C(O)C(OC4OC(COC5OC(CO)C(O)C(O)C5O)C(O)C(O)C4O)C3O)C2O)C1O (stereo unspecified)
inactive: activity change, negative = cytotoxicity (Hek293T) 3.14% [at 6.55 µM] | activity change, negative = cytotoxicity (JEG-3) 7.76% [at 6.55 µM] | activity change, negative = cytotoxicity (OV90) 12.5% [at 6.55 µM] | activity change, negative = cytotoxicity (PA-1) 15.1% [at 6.55 µM] | activity change, negative = cytotoxicity (SKOV3) 0.954% [at 6.55 µM] | activity change, negative = cytotoxicity (Tov-21-G) 2.74% [at 6.55 µM] | activity change, negative = cytotoxicity (Tov112D) -3.38% [at 6.55 µM]

CC(C)=CC/C=C(/C)[C@H]1CC[C@]2(C)[C@@H]1[C@H](O)CC1[C@@]3(C)CC[C@H](O)C(C)(C)[C@@H]3[C@@H](O[C@@H]3O[C@H](CO)[C@@H](O)[C@H](O)[C@H]3O[C@@H]3O[C@@H](C)[C@H](O)[C@@H](O)[C@H]3O)C[C@]12C (stereo partly specified)
inactive: Potency (Hek293T) | Potency (JEG-3) | Potency (OV90) | Potency (PA-1) | Potency (SKOV3) | Potency (Tov-21-G) | Potency (Tov112D)

C[C@@]12C[C@]3(O)O[C@H](O1)[C@]1(COC(=O)c4ccccc4)[C@H]3C[C@@]12O[C@@H]1O[C@H](COC(=O)c2ccccc2)[C@@H](O)[C@H](O)[C@H]1O
inactive: Potency (Hek293T) | Potency (JEG-3) | Potency (OV90) | Potency (PA-1) | Potency (SKOV3) | Potency (Tov-21-G) | Potency (Tov112D)

C=C1CCC2[C@@](C)(C=O)CCC[C@]2(C)[C@H]1CC/C(C)=C/CO (stereo partly specified)
inactive: Potency (Hek293T) | Potency (JEG-3) | Potency (OV90) | Potency (PA-1) | Potency (SKOV3) | Potency (Tov-21-G) | Potency (Tov112D)

CC1CCC2(O1)C(C)(C)CC(O[C@@H]1O[C@H](CO[C@@H]3OC[C@](O)(CO)[C@H]3O)[C@@H](O)[C@H](O)[C@H]1O)CC2(C)O (stereo partly specified)
inactive: Potency (Hek293T) | Potency (JEG-3) | Potency (OV90) | Potency (PA-1) | Potency (SKOV3) | Potency (Tov-21-G) | Potency (Tov112D)

CC1(C)O[C@]23C[C@H]1C[C@H](OC(=O)c1ccoc1)[C@]2(C)[C@@H](OC(=O)c1ccoc1)CCC3(C)O (stereo partly specified)
inactive: Potency (Hek293T) | Potency (JEG-3) | Potency (OV90) | Potency (PA-1) | Potency (SKOV3) | Potency (Tov-21-G) | Potency (Tov112D)

CCC(C)C1NC(=O)C2CCCN2C(=O)C(C(C)C)NC(=O)c2ccccc2NC(=O)C(Cc2ccc(O)cc2)NC(=O)C(C)NC(=O)C(C(C)O)NC1=O (stereo unspecified) (cyclo([2Abz]VPITAY); configuration not given here)
inactive: Potency (Hek293T) | Potency (JEG-3) | Potency (OV90) | Potency (PA-1) | Potency (SKOV3) | Potency (Tov-21-G) | Potency (Tov112D)

C=C[C@H]1[C@H](O[C@@H]2O[C@H](CO)[C@@H](O)[C@H](O)[C@H]2O)OC=C(C(=O)OC)[C@H]1C[C@@H]1N[C@H](C(=O)O)Cc2c1[nH]c1ccccc21
inactive: Potency (Hek293T) | Potency (JEG-3) | Potency (OV90) | Potency (PA-1) | Potency (SKOV3) | Potency (Tov-21-G) | Potency (Tov112D)

COc1cc(C[C@H]2COC(=O)[C@@H]2Cc2ccc(O)c(OC)c2)ccc1O
inactive: Potency (Hek293T) | Potency (JEG-3) | Potency (OV90) | Potency (PA-1) | Potency (SKOV3) | Potency (Tov-21-G) | Potency (Tov112D)

CC1CCC2C(C)(C)C(O)CCC2(C)C12Cc1c(O)cc3c(c1O2)CN(C(CCC(N)=O)C(=O)O)C3=O (stereo unspecified)
inactive: Potency (Hek293T) | Potency (JEG-3) | Potency (OV90) | Potency (PA-1) | Potency (SKOV3) | Potency (Tov-21-G) | Potency (Tov112D)

CCn1nnnc1NCc1ccc(C(C)C)cc1
inactive: Potency (Hek293T) | Potency (JEG-3) | Potency (OV90) | Potency (PA-1) | Potency (SKOV3) | Potency (Tov-21-G) | Potency (Tov112D)

COc1ccc(C[C@H](N)C(=O)N[C@H]2[C@@H](O)[C@H](n3cnc4c(N(C)C)ncnc43)O[C@@H]2CO)cc1
active: Potency (Hek293T) 2.82 µM | Potency (JEG-3) 3.98 µM | Potency (OV90) 3.16 µM | Potency (PA-1) 0.708 µM | Potency (SKOV3) 3.55 µM | Potency (Tov-21-G) 3.98 µM | Potency (Tov112D) 2 µM

C=C/C=C/[C@@H]1OC[C@H](/C=C/C=C/C)[C@H]1O
inactive: Potency (Hek293T) | Potency (JEG-3) | Potency (OV90) | Potency (PA-1) | Potency (SKOV3) | Potency (Tov-21-G) | Potency (Tov112D)
